Experimental data: publication PMC7826789 (International Journal of Molecular Sciences, 2021)

Columns and labels:
Settings in all cases: Compound Concentration (nM):1000
[1] = system: CDK3
[2] = system: CDK4-cyclinD1
[3] = system: CDK4-cyclinD3
[4] = system: CDK4
[5] = system: CDK5
[6] = system: CDK7
[7] = system: CDK8
[8] = system: CDK9
[9] = system: CDKL1
[10] = system: CDKL2
[11] = system: CDKL3
[12] = system: CDKL5
[13] = system: CHEK1
[14] = system: CHEK2
[15] = system: CIT
[16] = system: CLK1
[17] = system: CLK2
[18] = system: CLK3
[19] = system: CLK4
[20] = system: CSF1R-autoinhibited
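Further: KINOMEscan scanMAX binding as percent activity remaining versus control; lower means stronger binding.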

Structure (SMILES) | Percent Control [1] | Percent Control [2] | Percent Control [3] | Percent Control [4] | Percent Control [5] | Percent Control [6] | Percent Control [7] | Percent Control [8] | Percent Control [9] | Percent Control [10] | Percent Control [11] | Percent Control [12] | Percent Control [13] | Percent Control [14] | Percent Control [15] | Percent Control [16] | Percent Control [17] | Percent Control [18] | Percent Control [19] | Percent Control [20]
Cl.O=C(O[C@H]1CN[C@H](C#Cc2cc3ncnc(Nc4ccc5c(cnn5Cc5ccccc5)c4)c3s2)C1)N1CCOCC1 [GSK200398A] | 100% | 68% | 100% | 100% | 100% | 78% | 84% | 87% | 88% | 92% | 100% | 40% | 100% | 24% | 77% | 83% | 100% | 90% | 100% | 87%
CCc1ccc(Oc2nccc(-c3c(-c4ccc(F)cc4)ncn3C3CCNCC3)n2)cc1 [SB-242719] | 100% | 94% | 76% | 91% | 100% | 88% | 86% | 100% | 86% | 96% | 100% | 84% | 90% | 84% | 1.2% | 100% | 70% | 100% | 100% | 77%
COc1cccc(-n2ncc3c(N/N=C/c4ccncc4)ncnc32)c1 [GW784752X] | 100% | 49% | 72% | 93% | 90% | 8.1% | 100% | 100% | 51% | 46% | 46% | 5.1% | 100% | 87% | 86% | 42% | 61% | 100% | 45% | 96%
COc1ccccc1-c1cc(/C=C2\C(=O)Nc3ncc(Br)cc32)cc(Br)c1O [GW442130X] | 100% | 88% | 95% | 100% | 99% | 89% | 71% | 97% | 100% | 96% | 93% | 88% | 100% | 79% | 89% | 100% | 67% | 84% | 85% | 100%
NS(=O)(=O)c1ccc(N/N=C2\C(=O)Nc3ccc(-c4cnco4)cc32)cc1 [GW276655] | 47% | 29% | 31% | 94% | 81% | 32% | 100% | 93% | 39% | 49% | 37% | 16% | 100% | 93% | 79% | 36% | 24% | 100% | 37% | 88%
CN(C)c1cc2c(Nc3ccc4c(cnn4Cc4ccccc4)c3)ncnc2cn1 [GW282974X] | 100% | 81% | 84% | 89% | 39% | 82% | 100% | 100% | 75% | 100% | 100% | 40% | 85% | 2.9% | 79% | 75% | 86% | 100% | 100% | 100%
O=C(Nc1n[nH]c2nc(-c3ccc(O)cc3)c(Br)cc12)C1CC1 [SB-725317] | 16% | 2.5% | 4.4% | 100% | 100% | 19% | 100% | 95% | 98% | 60% | 100% | 37% | 100% | 100% | 51% | 100% | 95% | 100% | 100% | 96%
COc1ccc2[nH]c3c4[nH]c5ccc(OC)cc5c4c4c(c3c2c1)C(=O)NC4=O [GW296115X] | 100% | 82% | 74% | 100% | 75% | 56% | 87% | 58% | 75% | 92% | 91% | 94% | 12% | 1.7% | 35% | 80% | 56% | 79% | 57% | 59%
COc1cc(C=NNc2ncnc3c2cnn3-c2ccccc2)ccc1O [GW513184X] | 97% | 89% | 81% | 100% | 64% | 4% | 100% | 100% | 80% | 22% | 100% | 100% | 100% | 97% | 96% | 48% | 83% | 82% | 60% | 100%
NS(=O)(=O)c1ccc(N/N=C2\C(=O)Nc3ccc(C(=O)NCc4ccncc4)cc32)cc1 [GW300657X] | 66% | 13% | 12% | 84% | 77% | 13% | 75% | 100% | 46% | 99% | 84% | 6.5% | 100% | 67% | 87% | 67% | 17% | 92% | 75% | 83%
